Test results: PubChem BioAssay (NCATS)
Results filed as inconclusive are left out. A call without a number means that no potency is given here. Calls of active or inactive are those of the source. The call rests on the fitted dose curve; in most records, active means well fitted curve in the direction sought with a large enough effect; inconclusive means small, poorly fitted or top-dose-only effect, or another doubt; inactive means no such curve, though single readings can be large; an effect the other way counts as inactive or inconclusive.

assay: S16 Schwann cell viability assay (CellTiter-Glo assay) (AID 624031); conditions: S16 rat Schwann cells viability, 24 h; series mostly up to 57.5 µM;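 further: cellular ATP luminescence as a viability measure; nearly all actives have a fitted effect of over 70% in size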
Procedure, shortened: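 Luminescent ATP read-out (CellTiter-Glo) after 24 h compound exposure of native S16 rat Schwann cells at 37 °C. Signals were normalized between cell-free wells and DMSO-treated cells, set as 0% activity.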

SMILES | Potency
CCOC(=O)Cc1ccc(-c2ccccc2)cc1 | inactive
O=C1CCC(=O)N1CO | inactive
O=C(OCc1ccccc1)c1cccnc1 | inactive
C[C@@](Cc1ccc(O)c(O)c1)(NN)C(=O)O | inactive
O=S(=O)(O)CC(S)CS (stereo unspecified) | inactive
CN(C)C=Nc1c(I)cc(I)c(CCC(=O)O)c1I | inactive
COc1cc(C)c(/C=C/C(C)=C/C=C/C(C)=C/C(=O)O)c(C)c1C | inactive

assay: S16 Schwann cell PMP22 intronic element firefly luciferase assay (AID 624032); conditions: S16 rat Schwann cells, PMP22 element FLuc, 24 h; series mostly up to 57.5 µM; further: nearly all actives have a fitted effect of over 30% in size; further: potency means the concentration at half of the fitted maximal effect
Procedure, shortened: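 Luciferase reporter of PMP22 intronic-element expression in stably transfected S16 rat Schwann cells, read by ONE-Glo luminescence after 24 h compound exposure at 37 C. Activity scaled between DMSO (0%) and positive-control PTC124; concentration-effect curves quality-classified.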

SMILES | Potency
CC(C)NCC(O)COc1ccccc1-n1cccc1 (stereo unspecified) | inactive
CCCCC/C=C\C/C=C\C/C=C\CCCCC(=O)O | inactive
COc1cc2c(cc1OC)[C@@H](Cc1cc(OC)c(OC)c(OC)c1)[N+](C)(CCCOC(=O)CC/C=C/CCC(=O)OCCC[N+]1(C)CCc3cc(OC)c(OC)cc3[C@H]1Cc1cc(OC)c(OC)c(OC)c1)CC2 (stereo partly specified) | inactive
CCOC(=O)Cc1ccc(-c2ccccc2)cc1 | inactive
CN(C)c1ccc(C(=C2C=CC(=[N+](C)C)C=C2)c2c(O)c(S(=O)(=O)[O-])cc3cc(S(=O)(=O)O)ccc23)cc1 | 36100 nM (active)
CC(C)(Oc1ccc(C2CCCc3ccccc32)cc1)C(=O)O (stereo unspecified) | inactive
CS(=O)(=O)c1ccc([C@@H](O)[C@@H](COC(=O)CN)NC(=O)C(Cl)Cl)cc1 | inactive
O=C(O)/C=C/C(=O)Nc1ccc(S(=O)(=O)Nc2nccs2)cc1 | inactive
CCCCCc1ccc(C)cc1O | inactive
CCCCCCCCCCCC(=O)N(CCO)CCO | inactive
O=C1CCC(=O)N1CO | inactive
O=C(/C=C/c1cccc(F)c1)NC1CC1 | inactive
O=C(O)CCC/C=C\C[C@@H]1[C@@H](/C=C/[C@@H](O)COc2cccc(C(F)(F)F)c2)[C@H](O)C[C@@H]1O | inactive
c1ccc2c(c1)OCC(CN1CCCCC1)O2 (stereo unspecified) | inactive
[O]=[Bi][O][Bi]=[O] | inactive
CC/C=C\C/C=C\C/C=C\C/C=C\C/C=C\C/C=C\CCC(=O)O | inactive
C=Cc1ccc(S(=O)(=O)O)cc1 | inactive
FC(F)(F)C(F)(F)C(F)(F)C(F)(F)C(F)(F)F | inactive
O=C(O)c1cc(N=Nc2ccc(O)c(C(=O)O)c2)ccc1O | inactive
CC(CCc1ccc(O)cc1)NCC(O)c1ccc(O)cc1 (stereo unspecified) | 2030 nM (active)
CN(C)C=Nc1c(I)cc(I)c(CCC(=O)O)c1I | inactive
O=P(O)(O)OC[C@H]1O[C@](O)(COP(=O)(O)O)[C@@H](O)[C@@H]1O | inactive
CNC(=O)C[C@@H](N)C(=O)N[C@@H](C(=O)N[C@@H]1C(=O)N2[C@@H]1SC(C)(C)[C@@H]2C(=O)O)c1ccc(O)cc1 | inactive
COc1cc(C)c(/C=C/C(C)=C/C=C/C(C)=C/C(=O)O)c(C)c1C | 572 nM (active)
